# Measurements taken from PubChem BioAssay (NCI).
# About 83,000 compounds went through this panel and 20% of them were active in at least one assay; those are over-represented in the sample as a whole.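 96-well plates, one dose, 48 hours. Percent growth reported; active if below 10.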 A number with no mark means an inactive call. Activity calls are given as the source filed them.
# Key:
# Assay in all cases: NCI-60 one-dose screen, 48 h (100 = growth as untreated, 0 = no growth, -100 = all killed)
# Details in all cases: 10 µM unless noted
# [1] = tested on: DU-145 prostate
# [2] = tested on: K-562 leukemia
# [3] = tested on: MALME-3M melanoma
# [4] = tested on: MDA-MB-231 breast
# [5] = tested on: RXF 393 renal
# [6] = tested on: SF-268 CNS
# [7] = tested on: SF-295 CNS
# [8] = tested on: SF-539 CNS
# [9] = tested on: UACC-257 melanoma
# [10] = tested on: M14 melanoma
SMILES,growth [1],growth [2],growth [3],growth [4],growth [5],growth [6],growth [7],growth [8],growth [9],growth [10]
COc1ccc(/C=C2\CN(C(=O)CCN3CCC(=NO)CC3)C/C(=C\c3ccc(OC)cc3)C2=O)cc1,22.6%,4.21% (active),-40.9% (active),-57.9% (active),-81.2% (active),13.3%,8.38% (active),-25.5% (active),22.9%,7.58% (active)
O=S(=O)(Nc1ccc(Cl)cc1Cl)c1ccc(-c2cnc(C3CC3)o2)cc1,8.88% (active),10.9%,37.7%,44.2%,-10.7% (active),53.6%,1.37% (active),-13.5% (active),55.4%,10.8%
CN(C)c1ccc(/C=C(\C#N)c2nc3ccccc3s2)cc1,120%,119%,111%,106%,116%,102%,92.9%,100%,93.5%,110%
O=[N+]([O-])c1cccc(-c2nc3sccn3c2-c2ccnc(NCCNS(=O)(=O)c3ccc(C(F)(F)F)cc3)n2)c1,48.5%,21.8%,41.1%,60.2%,56%,39.8%,37.4%,74.5%,49.1%,37.8%
CCCNc1nc(SC)nc(-c2cccc(N)c2)c1C#N,109%,96.8%,98%,83.1%,105%,91.6%,98.7%,102%,111%,101%
Cc1cc(=O)oc2cc(Oc3nc(-c4ccc(Cl)cc4)cn4c(-c5ccc(Cl)cc5)cnc34)ccc12,69.6%,85.1%,43.6%,73.3%,70.5%,95.9%,120%,91.8%,88.3%,64.2%
Clc1nc(Cl)c2c3c(sc2n1)CCCC3,-55.3% (active),-33.2% (active),45%,62.4%,-19.4% (active),26.1%,104%,105%,81.2%,21.1%
CCCCCCCCCCNC(=O)CCl,91.1%,85.3%,87.9%,90.4%,75.3%,82.2%,102%,84.1%,84.3%,83.9%
Cc1ccc(-c2nc(/C=N/Nc3cc(C)nc4ccc(Cl)cc34)c(C)o2)cc1,3.19% (active),-10.9% (active),-74.6% (active),-83.9% (active),-84.9% (active),-52.7% (active),17.1%,-77.7% (active),107%,-14.2% (active)
O=[N+]([O-])c1cccc(-c2nc3sccn3c2-c2ccnc(NCCCNS(=O)(=O)c3ccc(Br)cc3)n2)c1,58.9%,31.7%,59.9%,67.3%,81.3%,56.6%,48.2%,90.3%,61.1%,45.8%
O=C1/C(=C/c2ccc(Cl)c(Cl)c2)CN(C(=O)CCN2CCC(=NO)CC2)C/C1=C\c1ccc(Cl)c(Cl)c1,-82.8% (active),-27% (active),-81.7% (active),-90.5% (active),-88.8% (active),-82.6% (active),-88.5% (active),-93.7% (active),-85.5% (active),-49.7% (active)
COc1cc(/C=N\NC(=O)CN2CCN(c3cc4c(cc3F)c(=O)c(C(=O)N/N=C/c3ccc(O)c(OC)c3)cn4C3CC3)CC2)ccc1O,66.3%,40.5%,62.4%,59.5%,86.9%,59.4%,90.5%,86.9%,41%,80%
CC(C)(C)n1cc(-c2ccnc(NCCNS(=O)(=O)c3ccccc3)c2)c(-c2cccc(O)c2)n1,68.9%,7.69% (active),59.4%,42.7%,61.6%,63.3%,48.3%,52.2%,65.8%,53.9%
Cc1ccc(/C=C2\Oc3cc(OCC(=O)c4ccc(Cl)cc4)ccc3C2=O)cc1,112%,95.2%,90%,107%,99.5%,119%,114%,103%,98.1%,102%
